The list is not random: actives were taken first. Their share in the collection is about 3.5%.
DNMT1 block – blocks human DNA methyltransferase DNMT1 | DNMT1 molecular beacon, Hinp1I cleavage, fluorescence | 0.83% of 360,000 active | P26358 | inhibition (reported as % activation of signal), % at 10 µM; in the data active = inhibition above about 50%
rCAG binder – binds r(CAG) RNA repeats; 1.3% of 370,000 active; inhibition, % at 3 µM; r(CAG) RNA repeat, TO-PRO-1 dye displacement fluorescence; AID 651821;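 active = inhibition above the plate cutoff, the mean of all test compounds on that plate plus 3 SD, cut at about 35% in these data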;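 note: higher means more dye released from RNA so lower well fluorescence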
UHRF1 MBD2 ctr – human UHRF1 methylated DNA binding inhibitors | Q96T88 | UHRF1 binding to methylated oligo, TR-FRET | inhibition, % at 4.4 µM | 0.75% of 370,000 active;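 note: UHRF1 SRA domain binding a hemimethylated CpG hairpin DNA probe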
MBD2 inh – MBD2-methylated oligo binding inhibition; inhibition, % at 4.4 µM; Q9UBB5; 0.31% of 370,000 active; TR-FRET, MBD2 binding to methylated oligonucleotide; in the data active = inhibition above about 13%
Target sequence (Q9UBB5 whole entry, looked up): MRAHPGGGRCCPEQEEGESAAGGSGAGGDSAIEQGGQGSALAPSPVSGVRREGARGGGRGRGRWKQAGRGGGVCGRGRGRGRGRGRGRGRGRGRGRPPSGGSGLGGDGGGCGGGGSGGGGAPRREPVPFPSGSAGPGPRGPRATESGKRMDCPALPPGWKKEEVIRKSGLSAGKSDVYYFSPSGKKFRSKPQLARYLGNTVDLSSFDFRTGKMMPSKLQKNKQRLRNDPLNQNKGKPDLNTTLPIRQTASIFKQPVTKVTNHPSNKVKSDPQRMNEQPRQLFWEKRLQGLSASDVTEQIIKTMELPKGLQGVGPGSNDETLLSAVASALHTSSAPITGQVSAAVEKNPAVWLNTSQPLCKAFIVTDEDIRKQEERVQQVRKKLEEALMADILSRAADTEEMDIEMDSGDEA
LEDGF integ inh – blocks HIV-1 LEDGF/p75-dependent DNA integration; inhibition, % at 3.7 µM; 0.64% of 370,000 active; TR-FRET IN-LEDGF/p75 DNA integration, Eu/Cy5; AID 743269;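 active = inhibition above the screen-wide mean plus 3 SD, cut at about 13% in these data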;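 note: signal is the Cy5 over europium emission ratio at 671 and 618 nm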
PG9 binder – small molecules binding HIV-1 gp120 antibody PG9; TR-FRET gp120-PG9 antibody binding; 0.43% of 360,000 active; AID 624416; inhibition, % at 6.7 µM; in the data active = inhibition above about 8.5%
UHRF1 ctr MBD2 – inhibits human UHRF1 binding to methylated oligonucleotide, MBD2 counter-screen. shares compounds with MBD2 inh. TR-FRET. inhibition, % at 4.4 µM. 25% of 1,000 active;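 note: UHRF1 SRA domain binding a labeled hemimethylated CpG hairpin DNA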
MBD2 confirm – MBD2-DBD methyl-DNA binding inhibition, TR-FRET confirmation | shares compounds with MBD2 inh | TR-FRET MBD2-DBD binding to methylated oligonucleotide | inhibition, % at 4.4 µM | 26% of 1,000 active; in the data active = inhibition above about 14%
A number is an active result; n = inactive; x = no result shown. Cut-off read from the data, not from the text of the source, unless noted: active = inhibition above about 21%; inactive = the rest.

SMILES | DNMT1 block | rCAG binder | UHRF1 MBD2 ctr | MBD2 inh | LEDGF integ inh | PG9 binder | UHRF1 ctr MBD2 | MBD2 confirm
Cc1onc(-c2c(Cl)cccc2Cl)c1C(=O)NCCc1ccc(S(N)(=O)=O)cc1 | n | n | 32 | 14 | n | n | n | n
O=C(N=Nc1c(O)n(Cc2ccccc2)c2ccccc12)c1ccc(O)cc1 | n | n | n | 41 | n | n | n | n
Cc1cccc(C(=O)NC(=O)Nc2c(C)cc(C)nc2C)c1 | n | n | 24 | 14 | n | n | n | n
CCN(CC(=O)NCc1cccs1)C(=O)c1cccc(S(=O)(=O)N2CC(C)OC(C)C2)c1 (configuration not stated) | n | n | n | n | n | n | x | x
Cc1ccc(C(=O)c2ccccc2C(=O)O)s1 | n | n | 26 | 16 | n | n | 41 | 14
CCCCN1CC(COCc2ccccc2)Oc2ccccc2S1(=O)=O (configuration not stated) | n | n | n | n | n | n | x | x
CCOc1ccc(NC(=O)NN2C(C)CCCC2C)cc1 (configuration not stated) | n | n | n | 102 | n | n | n | n
CC1(C(=O)NS(=O)(=O)c2ccc(Br)cc2)CCN1C(=O)CC1CCCCC1 (configuration not stated) | n | n | n | 18 | n | n | n | n
CC(COc1cc(F)cc(F)c1)CN1CCC(C(O)(c2ccccc2)c2ccccc2)CC1 (configuration not stated) | x | n | n | n | n | x | x | x
Nc1nc(SCC(=O)N2CCN(c3ccc(F)cc3)CC2)n[nH]1 | n | n | n | 48 | n | n | n | n
Cc1ccc(OCC(=O)NS(=O)(=O)c2ccccc2)cc1 | n | n | n | n | n | n | x | x
CCNc1nc(CN2CCOCC2)nc2sc3c(c12)CCC3 | n | n | n | n | n | n | x | x
CCCc1nnc(NC(=O)CCC(=O)N2CCN(c3ccccc3)CC2)s1 | n | n | n | n | n | n | x | x
COc1ccc(/C=C2/C(=O)N(c3ccccc3)N=C2C)cc1Br | n | n | n | 15 | n | n | n | n
CC[C@@H]1CC2=C(C(=O)OC(C)(C)O2)[C@@H](c2ccc(Cl)cc2)O1 | x | n | n | n | n | n | x | x
CCc1cccc(NC(=O)CNC(=O)N2CC(=O)Nc3ccccc32)c1 | n | n | n | 14 | n | n | n | n
CCN(CC)CCN1C(=O)c2cccc3cc(N)cc(c23)C1=O | n | n | n | 14 | n | n | n | n
Cc1ccc(C)c2nc(Cl)c(C#N)cc12 | n | n | n | 14 | n | n | n | n
Cc1ccc(C)c(NC(=S)NC(NC(=O)Cc2ccccc2)C(Cl)(Cl)Cl)c1 (configuration not stated) | n | n | n | n | n | n | x | x
COc1ccc(CN2CCN(Cc3ccc(C)cc3)CC2)c(OC)c1 | n | n | n | 32 | n | n | n | n
Nc1ccn([C@@H]2O[C@H](COS(=O)(=O)O)[C@@H](O)[C@H]2O)c(=O)n1 | n | n | n | n | n | n | x | x
c1ccc(CNc2cccnc2)cc1 | n | n | n | n | n | n | x | x
O=C(Nc1ccc2c(c1)C(=O)c1ccccc1-2)c1ccccc1 | n | n | n | n | n | n | x | x
O=C(Cc1ccc(S(=O)(=O)N2CCOCC2)s1)Nc1cc(C(F)(F)F)cc(C(F)(F)F)c1 | n | n | n | n | n | n | x | x
O=C(/C=C/c1cccc(Br)c1)N1CCN(c2ccccn2)CC1 | n | n | 35 | 14 | n | n | n | n
SMILES | DNMT1 block | rCAG binder | UHRF1 MBD2 ctr | MBD2 inh | LEDGF integ inh | PG9 binder | UHRF1 ctr MBD2 | MBD2 confirm
Cc1ccccc1NC(=O)N(C)[C@H]1C[C@H]2c3[nH]c4c(-c5ccc6c(c5)OCO6)cccc4c3CCN2C[C@H]1[C@H](C)O | x | n | n | n | n | x | x | x
CN(C(=O)c1cn(C)c2ccccc12)c1ccc(Oc2cccnc2)cc1 | x | n | n | n | n | n | x | x
COc1cc(C2c3c(-c4ccccc4O)n[nH]c3C(=O)N2Cc2ccco2)cc(OC)c1OC (configuration not stated) | n | n | n | n | n | n | x | x
Cc1cnn(-c2cc(Oc3ccccc3)ncn2)c1 | n | n | n | 16 | n | n | n | n
O=C(Nc1cccc(Cl)c1)Nc1nccs1 | n | n | n | n | n | n | x | x
O=C(Nc1cccc(S(=O)(=O)N2CCCCCC2)c1)c1ccc2c(c1)OCO2 | n | n | n | n | n | n | x | x
N#Cc1c(-c2ccccc2Cl)c2c([nH]c1=O)-c1ccccc1OC2 | n | n | n | 21 | n | n | n | n
NC1=[N+](Cc2ccccc2)C[C@H]2C(=C3CCCC[C@H]3n3c(=O)n(-c4ccccc4)c(=O)n32)N1 | x | n | n | n | n | x | x | x
COc1cc(-c2nnc(COC(=O)c3ccc(C)o3)o2)cc(OC)c1OC | n | n | 39 | 18 | n | n | n | n
CN(Cc1ccccc1)C(=O)OCc1cn(Cc2ccccc2)nn1 | x | n | n | n | n | x | x | x
COc1cc(NC(=O)c2ccc(OC)c([N+](=O)[O-])c2)ccc1NC(=O)c1ccco1 | n | n | n | 18 | n | n | n | n
Cc1cc(NC(=NC2CC2)c2ccccc2F)n(-c2ccccc2)n1 | n | n | 21 | 15 | n | n | n | n
CC(=O)Nc1sc2c(c1-c1nc3ccccc3s1)CCN(C(C)C)CC2 | x | x | n | 22 | n | x | n | 26
COc1ncccc1-c1cc2nc(NCCCN(C)C)n(C)c(=O)c2s1 | n | n | n | 14 | n | n | 30 | 17
COc1ccc(Cl)cc1NC(=S)N1CCC(c2ccc(C)cc2)C1 (configuration not stated) | n | n | n | 23 | n | n | n | n
Cc1ccc(-c2csc3nc4cc(C(=O)NC5CCC(O)CC5)ccc4c(=O)n23)cc1 (configuration not stated) | n | n | n | 14 | n | n | n | n
CNC(=O)c1c(NC(=O)c2ccc(S(=O)(=O)N3CCCCC3)cc2)sc2c1CCN(C(C)C)C2 | n | n | n | 16 | n | n | n | n
COc1cc(-c2cc(-c3ccccc3)nc(SCC(=O)Nc3nccs3)c2C#N)cc(OC)c1OC | n | n | n | n | n | n | x | x
CCCc1nnc(NC(=O)CCC(=O)N2CCN(c3ccccn3)CC2)s1 | n | n | n | 14 | n | n | n | n
C#Cc1ccccc1OCCCN1CCC(C(O)(c2ccccc2)c2ccccc2)CC1 | x | n | n | n | n | n | x | x
COc1cc(/C=N\NC(=O)c2ccc(-c3ccccc3)cc2)ccc1OCC(N)=O | n | n | n | n | n | n | x | x
CS(=O)(=O)c1ccc2nc(NC(=O)c3ccccc3Cl)sc2c1 | n | n | n | n | n | n | x | x
COc1ccc(NC(=O)COC(=O)CC23CC4CC(CC(C4)C2)C3)c([N+](=O)[O-])c1 | n | n | n | 46 | n | n | n | n
